Assay results as given in PubChem BioAssay AID1159580 (chemical genetic matrix, 2015).
The whole screen tested about 5,500 compounds, of which about 2,000 (36%) were called active. About 18% were inconclusive and are not listed. The list shows a part of the results. Unmarked numbers belong to inactive results. No stated cut-off is given here; in the data, active means normalized growth mostly below about 0.91 (no sharp cut-off); inconclusive means no clear call, values can overlap the other calls; inactive means mostly above about 0.92.

Experiment: chemical genetic growth profiling, strain panel (AID 1159580);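 further: tested at 20 µM; growth read once vehicle control cultures reached saturation at 30 °C; 1 = growth at the plate median or of vehicle wells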
Settings: S. cerevisiae deletion strains, growth OD

O=C(Nc1cccc(Cl)c1)O/N=C1\CCCc2occc21 showed a normalized growth (locus YAR019C, strain CDC15, stronger effect = lower value) of 0.937, a normalized growth (locus YBL105C, strain PKC1, stronger effect = lower value) of 0.952 and a normalized growth (locus YBR135W, strain CKS1, stronger effect = lower value) of 0.936. It also gave a normalized growth (locus YBR136W, strain MEC1, stronger effect = lower value) of 0.939, a normalized growth (locus YBR160W, strain CDC28, stronger effect = lower value) of 0.943 and a normalized growth (locus YDL017W, strain CDC7, stronger effect = lower value) of 0.949. For the same molecule, the normalized growth (locus YDL028C, strain MPS1, stronger effect = lower value) was 0.933, the normalized growth (locus YDL101C, strain DUN1, stronger effect = lower value) was 0.965 and the normalized growth (locus YDL108W, strain KIN28, stronger effect = lower value) was 0.929. It also gave a normalized growth (locus YDL132W, strain cdc53, stronger effect = lower value) of 0.917, a normalized growth (locus YDL214C, strain PRR2, stronger effect = lower value) of 0.809 and a normalized growth (locus YDR052C, strain DBF4, stronger effect = lower value) of 0.964. The normalized growth (locus YDR054C, strain cdc34, stronger effect = lower value) was 0.927, the normalized growth (locus YDR226W, strain ADK1, stronger effect = lower value) was 0.945 and the normalized growth (locus YDR477W, strain SNF1, stronger effect = lower value) was 0.798. For the same molecule, the normalized growth (locus YER123W, strain YCK3, stronger effect = lower value) was 0.759, the normalized growth (locus YER133W, strain GLC7, stronger effect = lower value) was 0.789 and the normalized growth (locus YFL009W, strain cdc4, stronger effect = lower value) was 0.925. For the same molecule, the normalized growth (locus YFL029C, strain CAK1, stronger effect = lower value) was 0.941, the normalized growth (locus YFR003C, strain YPI1, stronger effect = lower value) was 0.937 and the normalized growth (locus YFR019W, strain FAB1, stronger effect = lower value) was 0.944. For the same molecule, the normalized growth (locus YFR028C, strain CDC14, stronger effect = lower value) was 0.935, the normalized growth (locus YGR040W, strain KSS1, stronger effect = lower value) was 0.83 and the normalized growth (locus YGR052W, strain FMP48, stronger effect = lower value) was 0.8. For the same molecule, the normalized growth (locus YGR092W, strain DBF2, stronger effect = lower value) was 0.69, the normalized growth (locus YHR030C, strain SLT2, stronger effect = lower value) was 0.649 (active) and the normalized growth (locus YHR079C, strain IRE1, stronger effect = lower value) was 0.667. It also gave a normalized growth (locus YHR082C, strain KSP1, stronger effect = lower value) of 0.752, a normalized growth (locus YHR205W, strain SCH9, stronger effect = lower value) of 0.659 and a normalized growth (locus YIL147C, strain SLN1, stronger effect = lower value) of 0.943. The normalized growth (locus YJL095W, strain BCK1, stronger effect = lower value) was 0.671, the normalized growth (locus YJL128C, strain PBS2, stronger effect = lower value) was 0.954 and the normalized growth (locus YJL157C, strain FAR1, stronger effect = lower value) was 0.842. For the same molecule, the normalized growth (locus YJR016C, strain ILV3, stronger effect = lower value) was 0.931, the normalized growth (locus YJR066W, strain TOR1 (second series), stronger effect = lower value) was 0.86 and the normalized growth (locus YJR066W, strain TOR1, stronger effect = lower value) was 0.742. For the same molecule, the normalized growth (locus YKL048C, strain ELM1, stronger effect = lower value) was 0.899, the normalized growth (locus YKL067W, strain YNK1, stronger effect = lower value) was 0.817 and the normalized growth (locus YKL101W, strain HSL1, stronger effect = lower value) was 0.829. The normalized growth (locus YKL193C, strain SDS22, stronger effect = lower value) was 0.926, the normalized growth (locus YKL203C, strain TOR2, stronger effect = lower value) was 0.792 and the normalized growth (locus YLR113W, strain HOG1, stronger effect = lower value) was 0.613 (active). It also gave a normalized growth (locus YLR133W, strain CKI1, stronger effect = lower value) of 0.843, a normalized growth (locus YLR403W, strain SFP1, stronger effect = lower value) of 0.748 and a normalized growth (locus YML070W, strain DAK1, stronger effect = lower value) of 0.788. It also gave a normalized growth (locus YMR001C, strain CDC5, stronger effect = lower value) of 0.935, a normalized growth (locus YMR205C, strain PFK2 (second series), stronger effect = lower value) of 0.831 and a normalized growth (locus YMR277W, strain FCP1, stronger effect = lower value) of 0.932. For the same molecule, the normalized growth (locus YNL006W, strain LST8, stronger effect = lower value) was 0.939, the normalized growth (locus YNL020C, strain ARK1, stronger effect = lower value) was 0.828 and the normalized growth (locus YNL161W, strain CBK1, stronger effect = lower value) was 0.945. For the same molecule, the normalized growth (locus YNL183C, strain NPR1, stronger effect = lower value) was 0.652, the normalized growth (locus YNL207W, strain RIO2, stronger effect = lower value) was 0.936 and the normalized growth (locus YNL222W, strain SSU72, stronger effect = lower value) was 0.929. For the same molecule, the normalized growth (locus YNL307C, strain MCK1 (second series), stronger effect = lower value) was 0.83, the normalized growth (locus YOL078W, strain AVO1, stronger effect = lower value) was 0.923 and the normalized growth (locus YOL136C, strain PFK27, stronger effect = lower value) was 0.798. For the same molecule, the normalized growth (locus YOR061W, strain CKA2, stronger effect = lower value) was 0.85, the normalized growth (locus YOR119C, strain RIO1, stronger effect = lower value) was 0.847 and the normalized growth (locus YOR231W, strain MKK1, stronger effect = lower value) was 0.672. It also gave a normalized growth (locus YOR329C, strain SCD5, stronger effect = lower value) of 0.959, a normalized growth (locus YPL031C, strain PHO85, stronger effect = lower value) of 0.741 and a normalized growth (locus YPL153C, strain RAD53, stronger effect = lower value) of 0.772. The normalized growth (locus YPL204W, strain HRR25, stronger effect = lower value) was 0.773, the normalized growth (locus YPL209C, strain IPL1, stronger effect = lower value) was 0.947 and the normalized growth (locus YPL256C, strain CLN2, stronger effect = lower value) was 0.631 (active). It also gave a normalized growth (locus YPR025C, strain CCL1, stronger effect = lower value) of 0.943, a normalized growth (locus YPR106W, strain ISR1, stronger effect = lower value) of 0.944 and a normalized growth (locus YPR111W, strain DBF20, stronger effect = lower value) of 0.918. The normalized growth (strain NNK1, stronger effect = lower value) was 0.927 and the normalized growth (strain TSCII, stronger effect = lower value) was 0.927.
